# According to the supplement of paper PMC8728848:
# The sample as a whole holds a higher share of the strongest signals than the screen did.
# How the values were obtained:
# Assay in all cases: glycan array binding signal (z-score within array); higher = stronger binding
# Conditions in all cases: glycan notation: IUPAC condensed, linker removed
# [1] = target: GlcNAc(a1-4)Gal(b1-4)GlcNAc(b1-3)Gal(b1-4)GlcNAc(b1-3)Gal(b1-4)GlcNAc
# How it was run: (§1)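 Columns mapping to the same glycan were averaged after glycan names were converted to IUPAC-condensed notation. The data come from 3228 arrays in the Consortium for Functional Glycomics database, limited to those with an available protein sequence. Binding is reported as a within-array Z-score averaged across arrays of one protein sequence and across linkers.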
# [2] = target: GlcNAc(a1-4)Gal(b1-4)GlcNAc(b1-3)Gal(b1-4)[Fuc(a1-3)]GlcNAc(b1-3)Gal(b1-4)[Fuc(a1-3)]GlcNAc
# How it was run: as §1
# [3] = target: GlcNAc(b1-2)Man(a1-3)[GlcNAc(b1-2)Man(a1-6)]Man(b1-4)GlcNAc(b1-4)GlcNAc
# How it was run: as §1
# [4] = target: GlcNAc(b1-3)Gal(b1-4)GlcNAc(b1-3)Gal(b1-4)GlcNAc(b1-3)Gal(b1-4)GlcNAc(b1-2)Man(a1-3)[GlcNAc(b1-3)Gal(b1-4)GlcNAc(b1-3)Gal(b1-4)GlcNAc(b1-3)Gal(b1-4)GlcNAc(b1-2)Man(a1-6)]Man(b1-4)GlcNAc(b1-4)GlcNAc
# How it was run: as §1
# [5] = target: GlcNAc(b1-3)Gal(b1-4)GlcNAc(b1-3)Gal(b1-4)GlcNAc(b1-3)Gal(b1-4)GlcNAc(b1-3)Gal(b1-4)GlcNAc(b1-2)[GlcNAc(b1-3)Gal(b1-4)GlcNAc(b1-3)Gal(b1-4)GlcNAc(b1-3)Gal(b1-4)GlcNAc(b1-3)Gal(b1-4)GlcNAc(b1-6)]Man(a1-6)[GlcNAc(b1-3)Gal(b1-4)GlcNAc(b1-3)Gal(b1-4)GlcNAc(b1-3)Gal(b1-4)GlcNAc(b1-3)Gal(b1-4)GlcNAc(b1-2)Man(a1-3)]Man(b1-4)GlcNAc(b1-4)[Fuc(a1-6)]GlcNAc
# How it was run: as §1
# [6] = target: GlcNAc(b1-3)Gal(b1-4)GlcNAc(b1-3)[GlcNAc(b1-3)Gal(b1-4)GlcNAc(b1-3)]GalNAc
# How it was run: as §1
# Kdn(a2-3)Gal(b1-3)GlcNAc = target: Kdn(a2-3)Gal(b1-3)GlcNAc
# How it was run: as §1
# Kdn(a2-3)Gal(b1-4)GlcNAc = target: Kdn(a2-3)Gal(b1-4)GlcNAc
# How it was run: as §1
# [7] = target: Man(a1-3)[Man(a1-6)]Man(a1-6)[Man(a1-3)]Man(b1-4)GlcNAc(b1-4)GlcNAc
# How it was run: as §1
# [8] = target: Neu5Ac(a2-3)Gal(b1-3)GlcNAc(b1-6)GalNAc
# How it was run: as §1
# [9] = target: Neu5Ac(a2-3)Gal(b1-3)[Fuc(a1-4)]GlcNAc
# How it was run: as §1
# [10] = target: Neu5Ac(a2-3)Gal(b1-4)[Fuc(a1-3)]GlcNAc
# How it was run: as §1
# [11] = target: Neu5Ac(a2-3)Gal(b1-4)[Fuc(a1-3)]GlcNAc(b1-3)Gal(b1-4)GlcNAc
# How it was run: as §1
# [12] = target: Neu5Ac(a2-6)Gal(b1-4)GlcNAc(b1-2)Man(a1-3)[GlcNAc(b1-4)][Neu5Ac(a2-6)Gal(b1-4)GlcNAc(b1-2)Man(a1-6)]Man(b1-4)GlcNAc(b1-4)GlcNAc
# How it was run: as §1
# [13] = target: Neu5Ac(a2-6)Gal(b1-4)GlcNAc(b1-2)Man(a1-3)[Man(a1-6)]Man(b1-4)GlcNAc(b1-4)GlcNAc
# How it was run: as §1
# [14] = target: Neu5Ac(a2-6)Gal(b1-4)GlcNAc(b1-2)Man(a1-6)Man(b1-4)GlcNAc(b1-4)GlcNAc
# How it was run: as §1
# [15] = target: Neu5Ac(a2-6)Gal(b1-4)GlcNAc(b1-2)[Neu5Ac(a2-6)Gal(b1-4)GlcNAc(b1-4)]Man(a1-3)[GlcNAc(b1-4)][Neu5Ac(a2-6)Gal(b1-4)GlcNAc(b1-2)[Neu5Ac(a2-6)Gal(b1-4)GlcNAc(b1-6)]Man(a1-6)]Man(b1-4)GlcNAc(b1-4)GlcNAc
# How it was run: as §1
# [16] = target: Neu5Ac(a2-6)Gal(b1-4)GlcNAc(b1-2)[Neu5Ac(a2-6)Gal(b1-4)GlcNAc(b1-4)]Man(a1-3)[GlcNAc(b1-4)][Neu5Ac(a2-6)Gal(b1-4)GlcNAc(b1-4)Man(a1-6)]Man(b1-4)GlcNAc(b1-4)GlcNAc
# How it was run: as §1
# [17] = target: Neu5Ac(a2-6)GlcNAc(b1-4)GlcNAc(b1-4)GlcNAc
# How it was run: as §1
# [18] = target: Neu5Ac(a2-8)Neu5Ac(a2-3)[GalNAc(b1-4)]Gal(b1-4)Glc
# How it was run: as §1
# [19] = target: Neu5Ac9Ac(a2-3)Gal(b1-3)GlcNAc
# How it was run: as §1
# [20] = target: Neu5Gc(a2-3)Gal(b1-3)GlcNAc
# How it was run: as §1
binder,measurement,setting,value
"MXA PilAct-eGFP (Myxococcus xanthus), Q59589 (protein) MRVSRFNPRNRGFTLIELMIVVAIIGILAAIAIPNFIKFQARSKQSEAKTNLKALYTAQKSFFSEKDRYSDFANEIGFAPERGNRYGYRVSAAAGDCEVRNAADLPVPAAGVPCISNDSFRFGANSAIDDPTPVVARFVPQGAAGWNTTLGVQPTIADCPNCNFFAGARGNADNEATFDDWVIAGFEGSGQVGPCSEAGNVASGTPYNTRNDVACDGAAQ",glycan array binding signal (z-score),[1],0.596
same,glycan array binding signal (z-score),[2],1.45
same,glycan array binding signal (z-score),[3],0.002
same,glycan array binding signal (z-score),[4],3.99
same,glycan array binding signal (z-score),[5],3.85
same,glycan array binding signal (z-score),[6],-0.168
same,glycan array binding signal (z-score),Kdn(a2-3)Gal(b1-3)GlcNAc,0.462
same,glycan array binding signal (z-score),Kdn(a2-3)Gal(b1-4)GlcNAc,-0.846
same,glycan array binding signal (z-score),[7],-0.784
same,glycan array binding signal (z-score),[8],-0.507
same,glycan array binding signal (z-score),[9],-0.236
same,glycan array binding signal (z-score),[10],-0.025
same,glycan array binding signal (z-score),[11],-0.9
same,glycan array binding signal (z-score),[12],-1.03
same,glycan array binding signal (z-score),[13],3.09
same,glycan array binding signal (z-score),[14],2.91
same,glycan array binding signal (z-score),[15],-0.369
same,glycan array binding signal (z-score),[16],-0.544
same,glycan array binding signal (z-score),[17],-0.645
same,glycan array binding signal (z-score),[18],3.6
same,glycan array binding signal (z-score),[19],4.29
same,glycan array binding signal (z-score),[20],0.057
